Screening data deposited in PubChem by The Scripps Research Institute Molecular Screening Center.
This is a sample that favours compounds with a hit; in the whole collection about 4.1% have one here.
DAX1 inh-1 = NR0B1 (DAX1) inhibition; P51843; HEK293 Gal4-DAX1 luciferase reporter, luminescence; inhibition, % at 6.75 µM; 0.99% of 340,000 active;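 active = inhibition above the mean over all tested compounds plus 3 SD, cut at about 4.2% in these data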;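 note: inhibition shows as a rise in luminescence from relieved DAX1 repression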
Target sequence (P51843 207-470 limits assumed): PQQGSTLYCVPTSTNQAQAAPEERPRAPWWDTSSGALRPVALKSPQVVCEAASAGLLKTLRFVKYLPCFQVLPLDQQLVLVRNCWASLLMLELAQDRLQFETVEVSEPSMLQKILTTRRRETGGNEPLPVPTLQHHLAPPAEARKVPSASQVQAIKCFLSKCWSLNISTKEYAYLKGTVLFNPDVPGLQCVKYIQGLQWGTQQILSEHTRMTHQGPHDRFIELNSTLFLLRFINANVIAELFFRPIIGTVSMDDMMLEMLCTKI
ssDAF12 agonist = activators of S. stercoralis DAF-12 nuclear receptor; HEK293 ssDAF-12/GRIP1 lit1-tk-luc reporter, luminescence; % of 3 µM dafachronic acid response; activation, % at 6.8 µM; 1% of 370,000 active; AID 652126;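 active = activation above the mean over all tested compounds plus 3 SD, cut at about 0.9% in these data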
hgDAF-12 ag = hgDAF-12 agonism, primary luciferase screen; 1.8% of 370,000 active; HEK293 GAL4-hgDAF12 UAS-luciferase reporter, agonist luminescence; normalized to butyrate control; AID 687014; activation, % at 6.8 µM;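 active = activation above a cutoff set at the mean of all screened compounds plus 3 SD, cut at about 10% in these data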
hcDAF-12 act = activates DAF-12 receptor from parasite H. contortus | HEK293 hcDAF-12 lit1-tk-luc reporter, luminescence; 0% DMSO, 100% Δ7-dafachronic acid | activation, % at 6.8 µM | 1.4% of 370,000 active | AID 652067;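 active = activation above the mean of all tested compounds plus 3 SD, cut at about 5.5% in these data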
DAX1 inh-2 = blocks DAX1 repression of SF-1 activated StAR promoter. HEK293T StAR-luciferase reporter, SF-1/DAX-1 repression relief. inhibition, % at 6.8 µM. 1.1% of 370,000 active. AID 652010;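 active = inhibition above the mean over all tested compounds plus 3 SD, cut at about 3.6% in these data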;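 note: higher inhibition means more luminescence from relief of DAX-1 repression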
DAX1 inh confirm = confirmation of human DAX1 (NR0B1) inhibitors; shares compounds with DAX1 inh-2; HEK293T StAR-promoter luciferase reporter, SF-1/DAX-1 repression; inhibition, % at 6.8 µM; 87% of 2,400 active; AID 652134;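 active = inhibition above the average of every tested compound plus 3 SD, cut at about 3.8% in these data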;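 note: active compounds raise luminescence by relieving repression of the StAR reporter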
Target sequence (P51843 whole entry, looked up): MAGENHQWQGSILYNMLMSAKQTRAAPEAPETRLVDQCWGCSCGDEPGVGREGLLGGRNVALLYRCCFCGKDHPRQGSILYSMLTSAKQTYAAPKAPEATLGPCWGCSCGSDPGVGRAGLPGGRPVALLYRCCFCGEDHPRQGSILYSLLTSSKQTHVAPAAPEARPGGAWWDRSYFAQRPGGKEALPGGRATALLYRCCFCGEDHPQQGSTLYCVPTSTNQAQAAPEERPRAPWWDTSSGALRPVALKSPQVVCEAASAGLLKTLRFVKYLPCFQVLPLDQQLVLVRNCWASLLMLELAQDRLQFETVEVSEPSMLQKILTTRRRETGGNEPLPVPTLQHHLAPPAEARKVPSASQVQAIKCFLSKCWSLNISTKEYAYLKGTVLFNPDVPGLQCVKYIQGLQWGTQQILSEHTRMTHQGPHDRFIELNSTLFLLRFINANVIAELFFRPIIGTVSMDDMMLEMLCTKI
SF1 mutant ctr = nonselective inhibitor or artifact in SF-1 mutant DAX1 counter-screen. HEK293 StAR-luciferase, SF-1 AF2 mutant, luminescence. 78% of 2,400 active. AID 652136. inhibition, % at 6.8 µM. shares compounds with DAX1 inh-2;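 active = inhibition above the mean of all tested compounds plus 3 SD, cut at about 3% in these data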
Each line names hits and unclear results; the compound was inactive in the other large screens (follow-up assays come after a bar, where shown).

CC(NC(=O)c1cc2ccccn2n1)c1ccccc1 (configuration not stated)	none (no result: DAX1 inh-1)
COC(=O)c1ccccc1NC(=O)c1ccnn1C	ssDAF12 agonist 11
CCOc1cccc(C(=O)Nc2nnc(-c3ccco3)s2)c1	hgDAF-12 ag 11, DAX1 inh-2 5.0 | DAX1 inh confirm 15 | SF1 mutant ctr 5.1
COc1ccc(CNC(=O)CCNS(=O)(=O)c2ccc(Cl)cc2)cc1	none
Nc1[nH]n(-c2ccccc2)c(=O)c1N=Nc1ccccc1	ssDAF12 agonist 1.3
CC(C)n1nnnc1C1(C)CCCCC(=O)N1Cc1cccc(C(F)(F)F)c1 (configuration not stated)	none (no result: DAX1 inh-1)
CC(=O)N1CCN(C(=O)CNC(=O)c2ccc(Br)o2)CC1	none
O=C(CSc1nnc(-c2ccccn2)o1)Nc1ccccc1F	hgDAF-12 ag 12, DAX1 inh-2 14 | DAX1 inh confirm 15 | SF1 mutant ctr 6.3
Cc1c(Cl)cccc1NC(CC(=O)c1ccccc1)C(=O)OCC(=O)c1cccs1 (configuration not stated)	none
Cc1cccc(NC(=S)NCc2ccc3c(c2)OCO3)c1	none
Cc1ccc2[nH]c(C)cc(=S)c2c1	none
COC(=O)c1c(C)oc(C)c1S(=O)(=O)N1CCCC1	DAX1 inh-1 4.4
O=C(CNS(=O)(=O)c1cccc(Cl)c1)Nc1ccc(-c2nc3ccccc3s2)cc1	hgDAF-12 ag 11
COc1cc(SC)ccc1C(=O)Nc1ccc(Cl)cn1	hgDAF-12 ag 12.2, DAX1 inh-2 5.3 | DAX1 inh confirm inactive | SF1 mutant ctr inactive
CCOC(=O)CSC1=C(C#N)C(c2ccc(C)o2)CC(=O)N1 (configuration not stated)	DAX1 inh-2 5.6 | DAX1 inh confirm 17.1 | SF1 mutant ctr inactive
C[C@H](O)[C@@H]1C(=O)N2CCc3c([nH]c4c(-c5ccccc5)cccc34)[C@@H]2C[C@@H]1N(C)CC1CCCCC1	none (no result: DAX1 inh-1)
Cc1ccc2c(c1)C(CS(=O)(=O)NCc1ccccc1)NC2 (configuration not stated)	none (no result: DAX1 inh-1)
COc1cc(Cl)c(C)cc1NC(C)C(=O)Nc1cc(C(F)(F)F)ccc1N1CCOCC1 (configuration not stated)	none
O=C(CSc1ccccn1)Nc1ccc2c(c1)CCC2	DAX1 inh-2 5.0 | DAX1 inh confirm 7.2 | SF1 mutant ctr 5.5
CC(C)Oc1ccc(C(=O)Nc2nnc(SCC(=O)N3CCOCC3)s2)cc1	hgDAF-12 ag 11, DAX1 inh-2 5.2 | DAX1 inh confirm 8.7 | SF1 mutant ctr inactive
Cc1ccccc1NC(=O)Nc1ccc2c(c1)CCC2	DAX1 inh-2 5.0 | DAX1 inh confirm 10.6 | SF1 mutant ctr 5.5
COc1ccc(OCc2nc3ccccc3[nH]2)cc1	DAX1 inh-2 5.7 | DAX1 inh confirm 13.1 | SF1 mutant ctr 8.4
c1ccc2cc(OCc3nc4ccccc4[nH]3)ccc2c1	hgDAF-12 ag 10.8, DAX1 inh-2 4.8 | DAX1 inh confirm 14.7 | SF1 mutant ctr 7.6
CCOc1cccc(-c2cc(C(=O)NN)[nH]n2)c1	hgDAF-12 ag 11
Cc1cccc(NC(=O)C(C)SCc2nc3sc4c(c3c(=O)[nH]2)CCCC4)n1 (configuration not stated)	ssDAF12 agonist 1.3
Cc1ccccc1Nc1nc(N)nc(CSc2ccc(F)cc2)n1	DAX1 inh-1 7.5, hgDAF-12 ag 11.6, DAX1 inh-2 6.7 | DAX1 inh confirm 11.2 | SF1 mutant ctr 4.6
C[C@H](O)[C@@H]1CN2CCc3c([nH]c4c(-c5ccccc5)cccc34)[C@@H]2C[C@@H]1N(C)C(=S)NCCc1ccccc1	none (no result: DAX1 inh-1)
CCOc1ccc(N(Cc2nnc3n2CCCCC3)C(=O)Nc2cccc(C)c2)cc1	DAX1 inh-1 6.6
CN[C@H]1C[C@H]2c3[nH]c4cccc(-c5cccc(F)c5)c4c3CCN2C(=O)[C@H]1[C@H](C)O	none (no result: DAX1 inh-1)
Cc1cs/c(=N/C(=S)Nc2ccccc2)n1C	ssDAF12 agonist 0.9, hgDAF-12 ag 13, DAX1 inh-2 5.6 | DAX1 inh confirm 12 | SF1 mutant ctr 5.8
COc1cccc(CNc2cnc3ccccc3c2)c1O	none
COc1ccc(NC(=S)NCCc2ccc(S(N)(=O)=O)cc2)c(OC)c1	none
CCCCNC(=O)C[C@H]1C[C@@]2(C(=O)OC)C(=C[C@H](C(C)(C)C)O[C@@H]2C)N(Cc2cccc3ccccc23)C1=O	none (no result: DAX1 inh-1)
Cc1cccc(NC(=O)/C=C/c2cccs2)n1	hgDAF-12 ag 13, hcDAF-12 act 6.2
O=C(CCSCCc1ccccn1)Nc1ccc(Br)cc1F	ssDAF12 agonist 2.0
CCOC(=O)[C@@]12CCCC3=C1N(CCC3)C(=O)[C@H]2CC(=O)NCc1cccc(C(F)(F)F)c1	none (no result: DAX1 inh-1)
Fc1ccc(-n2nnc(-c3cccnc3)n2)cc1	hgDAF-12 ag 10.9
CCOC(=O)C1=CCN(S(=O)(=O)c2ccccc2Cl)C1c1ccccc1 (configuration not stated)	none (no result: DAX1 inh-1)
CCOC(=O)CSC1=C(C#N)C(c2ccc(Cl)cc2)CC(=O)N1 (configuration not stated)	none
COC(=O)c1c(C)[nH]c(C=O)c1-c1ccccc1	none (no result: DAX1 inh-1)
Cc1ccc(Cc2c(-c3ccc(Cl)cc3)nc3ccc(Br)cn23)cc1	none
CCCCC(=O)NC(=S)NNC(=O)CC#N	DAX1 inh-2 4.7 | DAX1 inh confirm inactive | SF1 mutant ctr inactive
COc1ccc(-n2nc3cc(C)c(N)cc3n2)cc1Cl	none
CC(C)Cc1ccc(C(C)C(=O)OCC(=O)c2c[nH]c3ccccc23)cc1 (configuration not stated)	none
N#Cc1ccccc1OCC(=O)Nc1cc(S(=O)(=O)N2CCCCC2)ccc1N1CCOCC1	DAX1 inh-2 6.0 | DAX1 inh confirm inactive | SF1 mutant ctr inactive
CCOc1ccc(N(CC(=O)Nc2ccccc2OCC)S(=O)(=O)c2c(C)noc2C)cc1	DAX1 inh-2 13 | DAX1 inh confirm 16 | SF1 mutant ctr inactive
CN(C)/C=C/C(=O)/C=C/c1ccc(Cl)cc1	none
COc1ccc(/C=C2\CC3(OC(=O)c4ccc(F)cc4)CCCN2C3)cc1 (configuration not stated)	none (no result: DAX1 inh-1)
O=C(Cc1ccc(-c2ccccc2)cc1)N1CCOCC1	none
Cn1nnc2c(NCc3ccco3)nccc21	none
